Our source for the outcome and AC50 values is PubChem BioAssay (EPA / NIEHS).

Inconclusive results are not listed. The source made the active and inactive calls. How the source made its calls, unless noted: active means hit-call score of the fitted dose curve at least 0.9, where 1 is the maximum; inactive means score below 0.9.

Assay [1] addresses Bile acid receptor (Homo sapiens) (UniProt Q96RI1). As to the kind of experiment: ATG_FXR_TRANS: Attagene TRANS-FACTORIAL HepG2 Assay for Farnesoid X Receptor (FXR) (AID 2282979; active means hit-call score of the fitted dose curve at least 0.9, where 1 is the maximum;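 further: hits raise reporter mRNA above DMSO so AC50 marks FXR activation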). The note with it: HepG2 Attagene TRANS FXR-GAL4 reporter transcription. The method, boiled down: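 Chimeric FXR-GAL4 activity in transiently transfected human HepG2 liver cells is scored as induction of reporter mRNA after 24 h of dosing. Detection uses RT-PCR with fluorescent labelling and capillary electrophoresis, with DMSO serving as baseline.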

The target of assay [2] is Hepatocyte nuclear factor 4-alpha (Homo sapiens) (UniProt P41235). The assay is described as follows: ATG_HNF4a_TRANS: Attagene TRANS-FACTORIAL HepG2 Assay for human Hepatocyte Nuclear Factor 4 alpha (HNF4a) (AID 2282982; active means hit-call score of the fitted dose curve at least 0.9, where 1 is the maximum). Conditions: HepG2 HNF4a transactivation reporter, mRNA readout. The method, boiled down: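 Gain-of-signal mRNA induction, relative to DMSO vehicle, was read after 24 h compound treatment of HepG2 cells bearing transfected GAL4-UAS reporters. Detection used RT-PCR, 6-FAM primer extension and capillary electrophoresis.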

In assay [3] the target is Transcriptional activator Myb (Homo sapiens) (UniProt P10242). The assay is described as follows: ATG_Myb_CIS: Attagene CIS-FACTORIAL HepG2 Assay for human Myeloblastosis (Myb) Proto-Oncogene Transcription Factor (AID 2282986). Conditions: HepG2 Attagene CIS-FACTORIAL Myb reporter transcription; actives raise or lower the signal. In a few lines:
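HepG2 cells were transiently transfected with cis-regulated multiple reporter transcription units reflecting endogenous Myb activity, then exposed to compound for 24 hours. Reporter mRNA was measured by RT-PCR with capillary electrophoresis; bidirectional fitting versus DMSO baseline.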

In assay [4] the target is Nuclear respiratory factor 1 (Homo sapiens) (UniProt Q16656). The assay is described as follows: ATG_NRF1_CIS: Attagene CIS-FACTORIAL HepG2 Assay for human Nuclear Respiratory Factor 1 (NRF1) Orphan Gene (AID 2282987). The note with it: HepG2 NRF1 cis-element reporter, Attagene multiplex; actives raise or lower the signal. In a few lines:
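HepG2 cells transiently transfected with multiple reporter transcription units under cis-regulatory promoter control, so endogenous transcription-factor activity is read. After 24 h compound exposure, reporter mRNA quantified by RT-PCR, fluorescent labelling, HpaI digestion and capillary electrophoresis; bidirectional fitting versus DMSO.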

Assay [5] can be described thus: ATG_NFI_CIS: Attagene CIS-FACTORIAL HepG2 Assay for human Nuclear Factor I (NFI) (AID 2282989). Conditions: HepG2 cis-regulatory reporter, NFI response element transcription; actives raise or lower the signal. In a few lines:
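After transient transfection of HepG2 with cis-promoter reporter constructs and 24 h dosing, RNA is reverse-transcribed, amplified, 6-FAM end-labelled and HpaI-digested before capillary analysis. Bidirectional curve fitting against DMSO.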

The nature of assay [6]: ATG_NF_kB_CIS: Attagene CIS-FACTORIAL HepG2 Assay for human Nuclear Factor Kappa B (NF-kB) (AID 2282991). Conditions: HepG2 Attagene cis-factorial NF-kB reporter mRNA; actives raise or lower the signal. The method, boiled down: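 HepG2 cells transiently transfected with multiplexed cis-element reporter units measuring endogenous transcription factor activity; reporter mRNA read 24 h after dosing by RT-PCR, fluorescent labelling, HpaI digestion and capillary electrophoresis. Bidirectional fit against DMSO baseline.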

The nature of assay [7]: ATG_NRF2_ARE_CIS: Attagene CIS-FACTORIAL HepG2 Assay for human Nuclear Factor Erythroid 2 Related Factor 2 (NFR2) response to Antioxidant Response Elements (ARE) (AID 2282992). Conditions: HepG2 Attagene ARE/NRF2 reporter, transcription factor activity; actives raise or lower the signal. The method, boiled down: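 Transient MRTU transfection of HepG2; 24 h compound exposure; TriZol RNA, RT with oligo(dT), PCR, 6-FAM primer extension, HpaI cut, CE. Bidirectional fit vs DMSO.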

The nature of assay [8]: ATG_Oct_MLP_CIS: Attagene CIS-FACTORIAL HepG2 Assay for human Octamer-Binding Transcription Factor (Oct) (AID 2282993). Conditions: HepG2 Attagene cis-factorial Oct reporter, mRNA; actives raise or lower the signal. The method, boiled down: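 Cells of the HepG2 line express promoter-controlled reporter sequences whose mRNA levels, after 24 h treatment, are measured by RT-PCR and capillary electrophoresis. Increases and decreases are scored relative to DMSO.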

In assay [9] the target is Oxysterols receptor LXR-alpha (Homo sapiens) (UniProt Q13133). As to the kind of experiment: ATG_LXRa_TRANS: Attagene TRANS-FACTORIAL HepG2 Assay for human Liver X Receptor alpha (LXRa) (AID 2282980; active means hit-call score of the fitted dose curve at least 0.9, where 1 is the maximum). The note with it: HepG2 Attagene TRANS reporter, LXRa transactivation. The method, boiled down:
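Transient HepG2 transfectants, 24 h dosing, RT-PCR/CE mRNA reporter quantitation; gain-of-signal vs DMSO.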

The target in assay [10] is Oxysterols receptor LXR-beta (Homo sapiens) (UniProt P55055). As to the kind of experiment: ATG_LXRb_TRANS: Attagene TRANS-FACTORIAL HepG2 Assay for human Liver X Receptor beta (LXRb) (AID 2282981; active means hit-call score of the fitted dose curve at least 0.9, where 1 is the maximum). Conditions: HepG2 Attagene TRANS GAL4-LXRb reporter, mRNA. The method, boiled down: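 Gain-of-signal mRNA reporter endpoint, DMSO as negative control. Transiently transfected HepG2 cells carrying the NR-Gal4 chimera and GAL4-UAS reporter units were treated 24 h; transcripts quantified by RT-PCR and capillary electrophoresis fluorescence.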

Assay [11] in a line: ATG_M_06_TRANS: Attagene TRANS-FACTORIAL HepG2 Assay for M06 Transcription Factor (Internal Marker) (AID 2282983; active means hit-call score of the fitted dose curve at least 0.9, where 1 is the maximum). The note with it: HepG2 Attagene TRANS M06 internal marker reporter. In a few lines:
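Measured by capillary electrophoresis of fluorescently labelled RT-PCR products, this endpoint reflects reporter mRNA in HepG2 cells harbouring exogenous NR-GAL4 reporter constructs after 24 h exposure, with DMSO as baseline.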

Assay [12] is described as follows: ATG_M_32_TRANS: Attagene TRANS-FACTORIAL HepG2 Assay for M32 Transcription Factor (Internal Marker) (AID 2282984; active means hit-call score of the fitted dose curve at least 0.9, where 1 is the maximum;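 further: transcript level of a background control reporter unit measured by RT-PCR and capillary electrophoresis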). The note with it: HepG2 Attagene TRANS M32 internal marker reporter. The method, boiled down: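 Capillary electrophoresis of 6-FAM-labelled reporter fragments gives the signal; data fitted for gain over DMSO negative control. Source: HepG2 cells bearing transient multiple reporter transcription units, 24 h exposure.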

In assay [13] the target is Nuclear receptor subfamily 4 group A member 2 (Homo sapiens) (UniProt P43354). As to the kind of experiment: ATG_NURR1_TRANS: Attagene TRANS-FACTORIAL HepG2 Assay for human Nuclear Receptor Related Protein 1 (NURR1) (AID 2282985; active means hit-call score of the fitted dose curve at least 0.9, where 1 is the maximum). The note with it: HepG2 Attagene TRANS reporter, mRNA readout. In a few lines: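 HepG2 / transient MRTU transfection / 24 h compound exposure / RT-PCR + CE fluorescence of reporter mRNA / gain-of-signal vs DMSO.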

Assay [14] has as its target Myc proto-oncogene protein (Homo sapiens) (UniProt P01106). The assay is described as follows: ATG_Myc_CIS: Attagene CIS-FACTORIAL HepG2 Assay for human Myelocytomatosis (Myc) Proto-Oncogene Transcription Factor (AID 2282990). Conditions: HepG2, Attagene cis-reporter transcription factor activity; actives raise or lower the signal. The method, boiled down:
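Transiently transfected HepG2 cells bearing cis-promoter reporter units for endogenous transcription factors; 24 h exposure. Reporter mRNA measured by RT-PCR, 6-FAM primer extension, HpaI cut and capillary electrophoresis; bidirectional fit relative to DMSO.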

Assay [15] deals with Glucocorticoid receptor (Homo sapiens) (UniProt P04150). The assay is described as follows: ATG_GR_TRANS: Attagene TRANS-FACTORIAL HepG2 Assay for human Glucocorticoid Receptor (GR) (AID 2282978; active means hit-call score of the fitted dose curve at least 0.9, where 1 is the maximum;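 further: activators score as hits since higher reporter transcript over DMSO is fitted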). The note with it: HepG2 Attagene TRANS GR reporter, mRNA transcription. The method, boiled down: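 HepG2 cells transiently transfected with multiplexed reporter units in which chimeric NR-GAL4 proteins drive GAL4-UAS reporters; 24 h compound exposure. Reporter mRNA measured by RT-PCR, 6-FAM labelling, HpaI digestion and capillary electrophoresis; gain-of-signal fitted versus DMSO.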

Assay [16] has as its target Cellular tumor antigen p53 (Homo sapiens) (UniProt P04637). As to the kind of experiment: ATG_p53_CIS: Attagene CIS-FACTORIAL HepG2 Assay for human p53 Transcription Factor (AID 2282994). The note with it: HepG2 p53 cis-element reporter, Attagene mRNA; actives raise or lower the signal. In a few lines:
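HepG2, transient MRTU transfection (cis promoter elements, endogenous TFs); 24 h dosing; RNA isolation, RT-PCR, 6-FAM primer extension, HpaI digest, CE fluorescence; bidirectional fit vs DMSO.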

Assay [17] in a line: BSK_3C_TissueFactor: BioMAP Diversity Plus: 3C Assay for Tissue Factor Biomarker Activity (AID 2282997). Conditions: BioMAP 3C HUVEC, tissue factor biomarker readout; actives raise or lower the signal. The method, boiled down: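 Values derive from bidirectional curve fitting against DMSO of Tissue Factor ELISA signals, taken 24 h after dosing primary human umbilical vein endothelial cells.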

Assay [18] in a line: BSK_3C_uPAR: BioMAP Diversity Plus: 3C Assay for Urokinase-type plasminogen activator receptor (uPAR) Biomarker Activity (AID 2282998). Conditions: BioMAP 3C HUVEC, uPAR biomarker ELISA; actives raise or lower the signal. The method, boiled down:
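Endothelial primary cells of human umbilical vein origin received test chemical; 24 h later uPAR was assayed by ELISA. Fitting was bidirectional, DMSO as negative control.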
A general note: An ELISA detects its analyte on a solid surface through an enzyme-linked reagent.

Assay [19] is described as follows: BSK_3C_VCAM1: BioMAP Diversity Plus: 3C Assay for Vascular cell adhesion molecule 1 (VCAM1) Biomarker Activity (AID 2282999). Conditions: BioMAP 3C HUVEC, VCAM1 ELISA, cytokine-stimulated; actives raise or lower the signal. In a few lines: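 Human umbilical vein endothelial cells (3C system), biomarker read by ELISA 24 h after dosing; bidirectional fit against DMSO baseline. Cytotoxicity tracked by SRB total-protein staining in parallel cultures at biomarker time.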

Sequence of Myc proto-oncogene protein (Homo sapiens) (P01106 whole entry, looked up): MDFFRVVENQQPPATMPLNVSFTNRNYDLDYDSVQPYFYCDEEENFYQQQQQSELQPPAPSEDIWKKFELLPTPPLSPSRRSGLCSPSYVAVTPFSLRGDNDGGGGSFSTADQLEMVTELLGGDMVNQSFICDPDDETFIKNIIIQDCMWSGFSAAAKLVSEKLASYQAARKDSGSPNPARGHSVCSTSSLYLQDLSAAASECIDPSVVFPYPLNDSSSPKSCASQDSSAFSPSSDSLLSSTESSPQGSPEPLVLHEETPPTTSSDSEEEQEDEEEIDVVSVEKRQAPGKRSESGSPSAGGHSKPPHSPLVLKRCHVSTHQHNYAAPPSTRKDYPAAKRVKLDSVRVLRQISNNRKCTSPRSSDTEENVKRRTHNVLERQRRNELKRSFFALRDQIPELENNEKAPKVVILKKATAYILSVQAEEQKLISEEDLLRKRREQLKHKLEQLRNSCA
Sequence of Cellular tumor antigen p53 (Homo sapiens) (P04637 whole entry, looked up): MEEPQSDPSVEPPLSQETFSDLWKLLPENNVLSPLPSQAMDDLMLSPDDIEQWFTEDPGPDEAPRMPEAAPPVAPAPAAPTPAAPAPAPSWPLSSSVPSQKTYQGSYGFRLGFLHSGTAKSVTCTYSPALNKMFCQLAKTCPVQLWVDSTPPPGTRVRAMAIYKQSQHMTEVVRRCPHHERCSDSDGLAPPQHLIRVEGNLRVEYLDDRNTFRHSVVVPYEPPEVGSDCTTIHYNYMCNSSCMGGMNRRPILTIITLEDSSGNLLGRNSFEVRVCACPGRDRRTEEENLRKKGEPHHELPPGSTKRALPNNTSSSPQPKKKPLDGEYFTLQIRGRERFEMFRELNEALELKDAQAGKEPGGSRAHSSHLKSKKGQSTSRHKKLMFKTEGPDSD
Sequence of Nuclear receptor subfamily 4 group A member 2 (Homo sapiens) (P43354 whole entry, looked up): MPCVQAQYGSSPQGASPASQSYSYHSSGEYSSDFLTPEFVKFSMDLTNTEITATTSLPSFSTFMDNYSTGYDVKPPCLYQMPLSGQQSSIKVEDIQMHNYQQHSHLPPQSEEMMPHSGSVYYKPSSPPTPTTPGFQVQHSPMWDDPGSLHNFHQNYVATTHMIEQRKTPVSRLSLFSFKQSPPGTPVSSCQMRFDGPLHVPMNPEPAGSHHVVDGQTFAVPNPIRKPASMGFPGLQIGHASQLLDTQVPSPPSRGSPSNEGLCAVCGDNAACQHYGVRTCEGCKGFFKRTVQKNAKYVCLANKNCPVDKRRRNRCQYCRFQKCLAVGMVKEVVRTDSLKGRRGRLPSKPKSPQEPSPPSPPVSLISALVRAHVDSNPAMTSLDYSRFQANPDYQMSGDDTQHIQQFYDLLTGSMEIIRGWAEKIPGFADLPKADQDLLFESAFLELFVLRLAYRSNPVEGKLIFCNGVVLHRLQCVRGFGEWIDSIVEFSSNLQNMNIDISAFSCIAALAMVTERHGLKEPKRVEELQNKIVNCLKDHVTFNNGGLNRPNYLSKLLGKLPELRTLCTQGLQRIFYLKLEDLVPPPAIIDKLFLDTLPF
Sequence of Hepatocyte nuclear factor 4-alpha (Homo sapiens) (P41235 whole entry, looked up, the tested form may be a part): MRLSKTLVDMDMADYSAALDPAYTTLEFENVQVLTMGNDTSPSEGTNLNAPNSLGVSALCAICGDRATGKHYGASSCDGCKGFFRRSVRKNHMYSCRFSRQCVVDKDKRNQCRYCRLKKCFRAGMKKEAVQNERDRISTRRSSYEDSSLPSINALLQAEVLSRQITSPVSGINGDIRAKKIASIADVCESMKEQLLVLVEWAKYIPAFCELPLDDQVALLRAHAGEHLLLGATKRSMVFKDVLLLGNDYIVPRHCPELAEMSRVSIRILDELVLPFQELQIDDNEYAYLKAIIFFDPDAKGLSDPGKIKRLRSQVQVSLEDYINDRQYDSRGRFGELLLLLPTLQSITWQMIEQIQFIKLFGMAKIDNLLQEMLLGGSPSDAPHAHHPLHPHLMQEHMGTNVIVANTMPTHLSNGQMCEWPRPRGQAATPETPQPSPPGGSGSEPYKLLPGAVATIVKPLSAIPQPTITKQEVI
Sequence of Transcriptional activator Myb (Homo sapiens) (P10242 whole entry, looked up): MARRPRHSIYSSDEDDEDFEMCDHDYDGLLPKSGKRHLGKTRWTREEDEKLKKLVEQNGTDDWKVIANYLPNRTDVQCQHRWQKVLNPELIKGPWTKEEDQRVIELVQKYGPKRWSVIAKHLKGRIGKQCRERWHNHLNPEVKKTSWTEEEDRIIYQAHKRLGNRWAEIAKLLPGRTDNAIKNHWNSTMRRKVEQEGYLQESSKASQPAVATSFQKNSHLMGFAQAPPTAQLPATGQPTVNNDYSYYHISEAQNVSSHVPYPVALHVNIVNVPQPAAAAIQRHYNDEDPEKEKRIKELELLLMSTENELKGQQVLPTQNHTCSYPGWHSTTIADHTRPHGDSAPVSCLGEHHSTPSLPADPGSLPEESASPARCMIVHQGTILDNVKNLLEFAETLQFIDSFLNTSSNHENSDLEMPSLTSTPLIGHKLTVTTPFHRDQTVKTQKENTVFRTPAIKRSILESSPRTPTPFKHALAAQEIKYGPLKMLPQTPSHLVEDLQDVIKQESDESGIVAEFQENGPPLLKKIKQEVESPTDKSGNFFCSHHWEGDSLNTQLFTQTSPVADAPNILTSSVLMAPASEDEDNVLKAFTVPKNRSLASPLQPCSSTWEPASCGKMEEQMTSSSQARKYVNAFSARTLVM
Sequence of Glucocorticoid receptor (Homo sapiens) (P04150 whole entry, looked up, the tested form may be a part): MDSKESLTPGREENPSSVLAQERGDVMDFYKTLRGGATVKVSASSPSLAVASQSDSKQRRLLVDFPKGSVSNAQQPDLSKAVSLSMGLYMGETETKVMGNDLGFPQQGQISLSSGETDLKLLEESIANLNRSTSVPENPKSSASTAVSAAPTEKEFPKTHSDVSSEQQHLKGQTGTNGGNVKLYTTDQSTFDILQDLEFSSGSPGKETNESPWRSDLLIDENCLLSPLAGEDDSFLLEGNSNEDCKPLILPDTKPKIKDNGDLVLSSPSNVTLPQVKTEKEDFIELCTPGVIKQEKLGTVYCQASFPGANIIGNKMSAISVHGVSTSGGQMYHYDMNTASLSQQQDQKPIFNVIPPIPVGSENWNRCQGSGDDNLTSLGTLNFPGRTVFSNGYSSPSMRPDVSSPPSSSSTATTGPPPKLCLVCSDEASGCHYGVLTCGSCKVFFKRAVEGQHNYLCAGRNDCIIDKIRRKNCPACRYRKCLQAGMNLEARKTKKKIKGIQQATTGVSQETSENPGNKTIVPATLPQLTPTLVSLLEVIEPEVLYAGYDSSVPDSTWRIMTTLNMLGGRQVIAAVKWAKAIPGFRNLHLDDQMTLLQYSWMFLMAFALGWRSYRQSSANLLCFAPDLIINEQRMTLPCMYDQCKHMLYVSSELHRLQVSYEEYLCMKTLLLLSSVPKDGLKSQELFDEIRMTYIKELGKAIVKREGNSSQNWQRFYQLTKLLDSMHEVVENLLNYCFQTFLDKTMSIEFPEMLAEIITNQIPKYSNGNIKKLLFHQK
Sequence of Bile acid receptor (Homo sapiens) (Q96RI1 whole entry, looked up, the tested form may be a part): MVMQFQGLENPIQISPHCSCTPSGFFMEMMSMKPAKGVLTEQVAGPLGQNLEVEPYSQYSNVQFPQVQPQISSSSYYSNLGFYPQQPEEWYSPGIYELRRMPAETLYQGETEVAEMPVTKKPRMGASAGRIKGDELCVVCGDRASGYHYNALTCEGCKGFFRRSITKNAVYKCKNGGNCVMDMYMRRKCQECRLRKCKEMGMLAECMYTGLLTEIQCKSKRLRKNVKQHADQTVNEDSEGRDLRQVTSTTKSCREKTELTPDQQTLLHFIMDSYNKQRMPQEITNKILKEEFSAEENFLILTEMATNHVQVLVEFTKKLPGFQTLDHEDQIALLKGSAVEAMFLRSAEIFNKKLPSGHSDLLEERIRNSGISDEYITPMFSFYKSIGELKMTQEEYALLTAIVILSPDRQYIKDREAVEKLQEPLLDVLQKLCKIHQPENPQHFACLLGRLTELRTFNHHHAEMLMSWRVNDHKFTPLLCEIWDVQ
Sequence of Nuclear respiratory factor 1 (Homo sapiens) (Q16656 whole entry, looked up): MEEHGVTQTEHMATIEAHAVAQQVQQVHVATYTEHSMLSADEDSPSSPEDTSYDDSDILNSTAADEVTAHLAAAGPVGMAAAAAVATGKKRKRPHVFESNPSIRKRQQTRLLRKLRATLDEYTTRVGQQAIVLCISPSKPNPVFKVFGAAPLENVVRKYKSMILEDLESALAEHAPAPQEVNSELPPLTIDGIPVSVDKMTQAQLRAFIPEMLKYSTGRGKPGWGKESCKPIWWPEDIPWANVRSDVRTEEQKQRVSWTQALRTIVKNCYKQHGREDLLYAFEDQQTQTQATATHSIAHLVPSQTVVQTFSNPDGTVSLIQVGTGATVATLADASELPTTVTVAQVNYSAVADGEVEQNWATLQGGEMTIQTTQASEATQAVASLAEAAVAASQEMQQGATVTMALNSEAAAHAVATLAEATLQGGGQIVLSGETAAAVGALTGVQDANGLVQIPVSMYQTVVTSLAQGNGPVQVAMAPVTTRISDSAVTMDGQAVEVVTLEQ
Sequence of Oxysterols receptor LXR-alpha (Homo sapiens) (Q13133 whole entry, looked up): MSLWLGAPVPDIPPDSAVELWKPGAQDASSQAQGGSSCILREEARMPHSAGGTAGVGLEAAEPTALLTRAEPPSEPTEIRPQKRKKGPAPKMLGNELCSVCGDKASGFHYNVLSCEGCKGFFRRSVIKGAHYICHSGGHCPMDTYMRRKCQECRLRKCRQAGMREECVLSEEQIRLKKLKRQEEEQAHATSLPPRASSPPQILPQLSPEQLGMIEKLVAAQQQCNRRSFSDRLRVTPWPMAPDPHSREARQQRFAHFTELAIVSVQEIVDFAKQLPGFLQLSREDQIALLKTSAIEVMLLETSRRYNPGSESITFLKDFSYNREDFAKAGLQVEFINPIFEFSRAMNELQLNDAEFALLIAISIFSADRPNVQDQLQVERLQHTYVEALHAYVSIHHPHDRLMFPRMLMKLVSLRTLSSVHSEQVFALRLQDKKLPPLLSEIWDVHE

For `Cc1ccccc1S`, the result in assay [1], in assay [2], in assay [3], in assay [4] and in [6] was inactive. In addition, the figures for the AC50 in assay [5], in assay [7] and in assay [8] were 74 µM (active), 24.5 µM (active) and 98.5 µM (active), respectively.
For the compound `N#CCCNCCC#N`, the compound was called inactive in [9], in assay [10], in [2], in assay [11], in [12] and in [13]. The compound was classed as inactive in assay [4], in assay [5], in assay [14] and in [7].
As to `CC(C)(CO)CO`, the compound was called inactive in [15], in [3], in assay [4], in assay [5], in assay [7] and in assay [8]. Further, the outcome in [16], in [17], in assay [18] and in assay [19] was inactive.
`C=C(C)C(=O)OCCC(C)OC(=O)C(=C)C` (stereo not drawn): the call in assay [15], in [2], in assay [12], in assay [3], in [4] and in [5] was inactive. Also, the outcome in [14], in assay [6] and in assay [16] was inactive.
In the case of `CC1=CCC(C(C)(C)O)CC1` (stereo not drawn), the outcome in assay [1], in assay [11], in assay [13], in assay [3], in assay [4] and in [5] was inactive. The compound was called inactive in [14], in assay [6], in assay [7] and in assay [16].
`CCCO[Si](OCCC)(OCCC)OCCC`: the call in assay [15], in assay [12], in assay [13], in assay [3], in assay [4] and in [5] was inactive. For the same compound, the result in [14], in assay [7], in [8], in assay [16], in assay [17] and in assay [18] was inactive. In assay [19], the result was inactive.
On to `S=c1[nH][nH]c(=S)s1`, for which the call in assay [15], in [13], in assay [4], in assay [5], in assay [14] and in assay [6] was inactive. The compound was called inactive in assay [7], in [8] and in assay [16].
`CC(C)(C)c1ccc(S)cc1`: the outcome in assay [15], in assay [11], in [3], in [4], in assay [5] and in [14] was inactive. The outcome in assay [8] was inactive. Moreover, the AC50 (in general, the concentration at which the activity in the assay is half-maximal) in [7] is 16.1 µM (active).
Turning to `C=CCOCC(O)CO` (stereo not drawn), the outcome in assay [1], in assay [9], in assay [2], in assay [11], in [4] and in assay [5] was inactive. In addition, the compound was called inactive in [7], in assay [8] and in [16].
For the compound `CCn1cc(C(=O)O)c(=O)c2ccc(C)nc21`, the call in [1], in [11], in assay [12], in [3], in [4] and in [5] was inactive. In addition, the outcome in assay [14], in assay [6], in assay [8], in [17], in assay [18] and in assay [19] was inactive.
